# Source: PubChem
# FBW7 act – activators of human E3 ligase FBW7 | AlphaScreen FBW7–phospho-cyclin E peptide binding, activator screen | normalized activity (activation), % at 26.1 µM | hit rate 0.13% among 650,000; in the data active = normalized activity above about 1.9%;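 also: purified mutant Fbw7 with reduced substrate affinity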
# TEAD-YAP block – TEAD-YAP interaction inhibition; AID 1259422; inhibition, % at 9.12 µM; hit rate 1.4% among 640,000; HEK-TIYL cells, TEAD-Gal4/YAP UAS-luciferase luminescence; in the data active = inhibition above about 32%;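 also: 0% = median of test compound wells and 100% = reference inhibitor wells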
# MITF primary – human MITF inhibition, primary screen; O75030; AlphaScreen MITF homodimerization, bead proximity signal; inhibition, % at 2.6 µM; hit rate 0.91% among 650,000; in the data active = inhibition above about 50%;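 also: 0% = vehicle wells with protein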
# GPR151 ag – human GPR151 activation; PathHunter beta-arrestin GPR151 cells, luminescence; activation, % at 11.2 µM; hit rate 1% among 650,000; in the data active = activation above about 4.9%;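 also: 0% = median of compound wells and 100% = cells with positive control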
# GPR151 conf act – human GPR151 activation, confirmation screen; activation, % at 11.2 µM; 6,700 tested, under 10 active; shares compounds with GPR151 ag; AID 1508609; GPR151 PathHunter beta-arrestin cells, luminescence, 90 min; % of EA-reagent control over plate median;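 active = mean percent activation across replicates above the confirmation screen cutoff of 4.91%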
# GPR119 counter – counter-screen for GPR151 activators: effect on human GPR119; shares compounds with GPR151 ag; AID 1508611; GPR119 PathHunter beta-arrestin cells, luminescence, 90 min; 0 = compound-well median, 100 = enzyme-acceptor control; hit rate 0.3% among 6,700; activation, % at 11.2 µM;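 active = mean percent activation in the counterscreen above 29.09%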;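 also: counterscreen on off-target GPR119 to flag nonselective hits from the GPR151 activator screen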
# Target sequence (Q8TDV5 whole entry, looked up): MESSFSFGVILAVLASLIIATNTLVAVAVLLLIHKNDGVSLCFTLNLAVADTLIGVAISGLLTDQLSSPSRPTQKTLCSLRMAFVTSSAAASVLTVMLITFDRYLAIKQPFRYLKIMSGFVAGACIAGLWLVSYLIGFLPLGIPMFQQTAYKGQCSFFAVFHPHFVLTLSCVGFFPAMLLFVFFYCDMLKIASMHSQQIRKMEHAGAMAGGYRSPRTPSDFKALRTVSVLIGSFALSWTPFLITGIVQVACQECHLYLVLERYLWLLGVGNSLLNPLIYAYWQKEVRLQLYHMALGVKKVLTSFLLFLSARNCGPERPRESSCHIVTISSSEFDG
# * hit, by the source's call; . = not tested or not shown. Hits are enriched below; roughly 3.4% of the tested compounds scored in any of these assays.
SMILES,FBW7 act,TEAD-YAP block,MITF primary,GPR151 ag,GPR151 conf act,GPR119 counter
COc1ccc(N2CCN(C3CCCN(C(=O)c4csc(SC)n4)C3)CC2)cc1 (centres undefined),0,-1,5,4.9*,1,9
Oc1ccc2ncccc2c1C(Nc1ccccn1)c1ccco1 (centres undefined),0,6,8,31*,2,14
CC1CCCC(NS(=O)(=O)c2ccc(F)c(C(=O)Nc3cc(Cl)ccc3Cl)c2)C1C (centres undefined),0,2,-12,7.3*,0,-1
NC(=O)c1n[nH]nc1Nc1ccccc1,0,-1,16,-1,.,.
COC(=O)C1=C(C)N(c2ccc(C(C)C)cc2)C(=O)/C1=C\c1cc(Br)ccc1OC,0,-6,0,11*,0,7
c1ccc2c(c1)nc(NCCc1c[nH]c3ccccc13)n1nc(-c3ccncc3)nc21,0,0,3,-1,.,.
CN1/C(=C/c2cc[n+](C)cc2)Sc2ccccc21,0,32,-4,2,.,.
CCOc1ccccc1CNc1sc2c(c1C(=O)Nc1ccc(OC)cc1OC)CCC2,0,1,15,11*,2,11
CC(c1ccccc1)N1C(=O)C2C(C(=O)Nc3ccc(Cl)cc3)C3C=CC2(O3)C1C(=O)NC1CCCCC1 (centres undefined),0,4,-1,5.2*,0,1
CCCCCCCCCCCCCc1ccco1,0,6,-9,7.1*,0,3
CC(C)Oc1ccc(/C=C2/SC(N3CCOCC3)=NC2=O)cc1,0,-17,17,7.0*,1,11
O=C(Nc1ccc(-c2cn[nH]c2)cc1OCCCO)C1COc2ccccc2O1 (centres undefined),0,2,6,2,.,.
Cc1cccc(NC(=O)CSc2nnc(NC(=O)COc3ccc(Cl)cc3)s2)c1,0,-6,1,6.5*,-1,-5
CC(=O)N1CCN(Cc2cccc(F)c2)CC1,0,15,10,5.4*,0,3
Cc1nnsc1C(=O)N1C2CCC1CC(c1ccc(F)cc1)C2 (centres undefined),0,16,-19,12*,0,1
Oc1ccc(-c2cn3c(n2)SCC3)cc1,0,3,8,3,.,.
O=C(NCc1ccc(F)cc1)N1CCC2(CC1)OCc1cc(Br)ccc1O2,0,-11,-6,2,.,.
CC(C)OC1(C(F)(F)F)NC(=O)N(c2cccc(C(F)(F)F)c2)C1=O (centres undefined),0,3,13,2,.,.
O=C(c1ccc(Br)cc1)C1C2C(=O)C3OCC(O3)C12 (centres undefined),0,-23,-4,8.0*,1,14
O=C(c1cc(-c2cccnc2)nc2ccc(Cl)cc12)N1CCN(c2ncccn2)CC1,0,11,9,0,.,.
COCCCNCCCCOc1ccc(Cl)cc1C,0,2,45,0,.,.
C[C@@H]1CN(c2nncc(-c3cccc(C(F)(F)F)c3)n2)C[C@H](C)O1,0,0,13,-1,.,.
CC(=O)Nc1ccc(Nc2nc(-c3c(C)noc3C)nc3c2ncn3CCN2CCCC2=O)cc1,0,-10,24,-2,.,.
CC1(C)CC(=O)C(C=NCc2cccc(F)c2)=C(O)C1,0,5,6,1,.,.
NC(=O)c1cc2ccccc2cc1Nc1ccnc(Nc2ccc(N3CCOCC3)cc2)c1,0,83*,34,6.5*,0,0
SMILES,FBW7 act,TEAD-YAP block,MITF primary,GPR151 ag,GPR151 conf act,GPR119 counter
CC(c1ccccc1)C1CC(=O)N(Cc2ccccc2)C1=O (centres undefined),0,4,-1,22*,-1,4
O=C(COc1ccc(S(=O)(=O)NC2CCCCC2)cc1Cl)NCc1ccco1,0,-3,8,-1,.,.
O=C(Nc1ccc(Cl)c(Cl)c1)OCc1ccco1,0,-15,4,6.0*,1,0
Cc1ccc(-n2c(SCc3cccc([N+](=O)[O-])c3)nc3[nH]ncc3c2=O)cc1Cl,0,16,-4,4.9*,0,-3
O=C1NC2(CCN(C(=O)CC3CCCC3)CC2)Nc2ccccc21,0,-8,14,0,.,.
O=C(Oc1ccc(N(C(=O)c2ccccc2)S(=O)(=O)c2ccc3ccccc3c2)cc1)c1ccccc1,0,2,11,-1,.,.
COc1ccc(S(=O)(=O)CCC(=O)N2CCN(c3ccccc3)CC2)cc1,0,-1,36,1,.,.
O=C1NC(N2CCOCC2)=N/C1=C/c1ccc2c(c1)OCO2,0,-15,5,9.4*,0,6
Cc1cccc(Cn2c(N(CCO)CCO)nc3c2c(=O)n(C)c(=O)n3C)c1,0,4,7,0,.,.
C/C(=N\Nc1ccc([N+](=O)[O-])cc1S(=O)(=O)N1CCOCC1)c1cccs1,0,4,-8,6.3*,0,-12
O=C(NCc1ccccc1Cl)c1c(O)c2ccccc2[nH]c1=O,0,2,4,5.0*,1,-1
CC(=O)Oc1cccc(/C=C(\C#N)C(=O)Nc2ccc([N+](=O)[O-])cc2C)c1,0,12,13,6.3*,-1,-9
COc1ccc(-c2noc(C3CCCN(C(=O)Cc4cccc(OC)c4)C3)n2)cc1 (centres undefined),0,-14,-2,0,.,.
O=C(CCCn1c(=S)[nH]c2ccccc2c1=O)Nc1cccc2c1CCCC2,0,-5,1,5.5*,0,12
COC(=O)c1cc2sc(C)cc2n1Cc1cc(=O)n2ccccc2n1,0,-1,-3,9.1*,0,2
COc1cccc(/C=N/N(CCC#N)C2=NS(=O)(=O)c3ccccc32)c1O,0,-1,9,10*,1,-7
COCCNc1oc(-c2ccccc2)nc1S(=O)(=O)c1ccc(C)cc1,0,-1,2,6.1*,0,1
CCC(=O)N1CCc2nc3ccccn3c(=O)c2C1,0,-5,-5,-1,.,.
COc1ccc(C2CC(=O)C3=C(C2)NC(C)=C(C(=O)OC(C)C)C3c2ccc(SC)cc2)cc1OC (centres undefined),0,14,-1,0,.,.
CCN1CCN(C/C=C/c2ccc(N(C)C)cc2)CC1,0,0,9,0,.,.
CCN(CC)c1ccc(C(=O)Nc2sc3c(c2C#N)CCCC3)cc1,0,-1,-10,-1,.,.
CCCCOc1ccc(C(=O)N/C(=C/c2ccc(Cl)cc2)C(N)=O)cc1,0,12,-9,9.8*,-1,5
C=CCn1c(N/N=C(\C)c2ccc(OC)cc2)nc2c1c(=O)[nH]c(=O)n2C,0,-8,-5,2,.,.
COc1ccc2nc(Cl)c(C3CC(c4ccccc4)=NN3C(=O)CCCC(=O)O)cc2c1 (centres undefined),0,3,17,5.0*,0,2
